Consider 15 compounds from PubChem BioAssay.

Activity calls are given as the source filed them.

Experiment [1] is described as follows: A549 cell viability effects, profiling panel, calcein-AM fluorescence, 48 h, basal (AID 1162). The note with it: higher = more signal.
Experiment [2] in a line: adipocyte viability effects, profiling panel, cell-based, 3T3-L1 adipocytes, calcein-AM fluorescence, 48 h, basal (AID 1163). The note with it: 3T3-L1 adipocytes viability, higher = more signal.
Experiment [3] can be described thus: HepG2 cell viability effects, profiling panel, calcein-AM fluorescence, 48 h, basal (AID 1164). The note with it: higher = more signal.
Experiment [4] can be described thus: MM1S cell viability effects, profiling panel, calcein-AM fluorescence, 48 h, basal (AID 1165).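 Also: viability of MM1S multiple myeloma cells under basal unstimulated conditions.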 The note with it: higher = more signal.
A short description of experiment [5]: basal RPMI8226 viability, no added stimulus, profiling panel, cell-based, calcein-AM fluorescence, 48 h, PK04 Diversity Set (AID 1166).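 Also: cells grown under basal conditions without added stimulus.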 The note with it: RPMI8226 myeloma viability, higher = more signal.
Experiment [6] can be described thus: basal HepG2 mitochondrial membrane potential changes, profiling panel, cell-based, JC-1 fluorescence, 24 h, 100 nL compound (AID 1167). The note with it: higher = more signal.
Experiment [7] in a line: basal 3T3-L1 adipocyte mitochondrial potential changes, profiling panel, cell-based, JC-1 fluorescence, 3T3-L1 adipocytes, 24 h, 100 nL compound (AID 1168). The note with it: JC-1 mitochondrial fluorescence, higher = more signal, called active from +8 up or from −8 down.
Experiment [8] in a line: basal RPMI8226 mitochondrial membrane potential changes, profiling panel, cell-based, JC-1 fluorescence, 24 h, 100 nL compound (AID 1169). The note with it: RPMI8226 myeloma, JC-1 mitochondrial potential fluorescence, higher = more signal.
A short description of experiment [9]: basal MM1S mitochondrial membrane potential changes, profiling panel, cell-based, JC-1 fluorescence, 24 h, 100 nL compound (AID 1170). The note with it: higher = more signal.
A short description of experiment [10]: A549 lung cancer cell viability effects, profiling panel, resazurin fluorescence, 24 h, PK04 Diversity Set (AID 1171). The note with it: higher = more signal, called active from +8 up or from −8 down. Background: Alamar Blue is a resazurin reagent that responds to reducing activity.
Also: test concentration not given here.

For the compound `COc1ccc(C(=O)Nc2cccc(CN3C(=O)[C@@]4(O[C@@H](CC(=O)N(CCO)Cc5ccccc5)[C@H]([Si](C)(C)c5ccc(OC)cc5)[C@H]4C)c4ccccc43)c2)cc1`, the z-score in experiment [1] was -0.269; in [2] it was 1.36; in experiment [3], -1.39; in experiment [4], -0.696; in [5], -4.07; in [6], 0.672. Also, the z-score in [7] was 2.67 (inactive); in experiment [8], -0.865; in experiment [9], -0.789; in [10], -2.23 (inactive).
With `COc1cc(NN2C(C(O)c3ccccc3)C=CC3C(=O)N(C)C(=O)C32)cc(OC)c1OC` (stereo not given), the z-score was -0.209 in experiment [1]; 0.68 in experiment [2]; -0.131 in [3]; -1.34 in experiment [4]; -0.589 in experiment [5]; -0.944 in experiment [6]. The z-score was 0.215 (inactive) in experiment [7], -0.413 in [8], -1.54 in experiment [9] and -1.52 (inactive) in experiment [10].
As to `CN(C)CCCCCCNC(=O)[C@@H]1C[C@@H]2C(=O)N[C@@H](CCCCN)C(=O)N2[C@@H]1c1ccc(O)cc1`, the z-score in experiment [1] was 1.4; in experiment [2], 0.576; in experiment [3], -0.521; in [4], 0.56; in experiment [5], -0.345; in experiment [6], -0.695. The z-score in experiment [7] was -0.625 (inactive); in experiment [8], -0.273; in experiment [9], -1; in experiment [10] it was -0.3 (inactive).
For `CCOC(=O)C1=C[C@@H](C(C)(C)C)N(S(=O)(=O)c2ccc(C)cc2)[C@H]1c1cccc(Cl)c1`, the z-score in experiment [1] was -2.79; in experiment [2], -0.192; in experiment [3] it was -2.64; in [4], -2.77; in experiment [5], -4.21; in experiment [6] it was 5.38. In addition, the z-score in experiment [7] is 0.318 (inactive); in [8], -1.14; in [9] it was -2.3; in [10], -1.12 (inactive).
For `CC(C)C(=C=CC[C@H](O)c1cccc(OCCO)c1)CCO`, the z-score in experiment [1] was 0.211; in [2], 0.786; in [3], 0.401; in [4], 0.214; in [5], 0.292; in experiment [6] it was 0.434. The z-score is -0.599 (inactive) in experiment [7], 0.6 in experiment [8], -0.373 in experiment [9] and 1.21 (inactive) in experiment [10].
Consider `COCCOC(=O)N1C(=O)[C@@]2(c3ccccc31)[C@H](c1ccccc1OCCO)N1[C@H](c3ccccc3)[C@H](c3ccccc3)OC(=O)[C@H]1[C@@H]2C(N)=O`, for which the z-score in [1] is -1.59; in experiment [2], 0.61; in experiment [3] it was -1.85; in experiment [4] it was -3.32; in experiment [5], -4.57; in experiment [6], -0.88. Also, the z-score is -0.27 (inactive) in [7], -1.15 in [8], -1.21 in experiment [9] and -1.78 (inactive) in experiment [10].
Consider `Nc1cc(Br)ccc1C(=O)O`, for which the z-score in experiment [1] is 1.51; in [2], 0.679; in experiment [3], 0.264; in experiment [4], 1.29; in experiment [5], 0.804; in [6] it was 0.799. The z-score in experiment [7] is 0.55 (inactive); in experiment [8] it was 0.432; in experiment [9], 1.54; in [10], 0.671 (inactive).
In the case of `C=CC1c2cc(O)c(OC)cc2CCN1Cc1ccc([N+](=O)[O-])o1` (stereo not given), the z-score is 0.654 in experiment [1]; -0.187 in experiment [2]; -0.143 in experiment [3]; -0.429 in [4]; 0.413 in experiment [5]; -0.22 in experiment [6]. For the same compound, the z-score in experiment [7] is 0.362 (inactive); in [8], -0.0931; in experiment [9], 0.877; in [10] it was 0.0283 (inactive).
On to `CCC(CC)C(O)C1C=CC2C(=O)N(c3ccccc3)C(=O)C2N1Nc1ccc([N+](=O)[O-])cc1` (stereo not given), for which the z-score in [1] is -0.878; in [2] it was -1.13; in [3] it was -0.172; in experiment [4], 0.486; in experiment [5] it was -1.23; in experiment [6], -2.25. For the same compound, the z-score in experiment [7] was -1.37 (inactive); in experiment [8], 0.523; in experiment [9], -1.6; in [10] it was -0.517 (inactive).
For `COCCOC(=O)N1C(=O)[C@@]2(c3cc(C#CCCO)ccc31)[C@H](C(N)=O)[C@H]1C(=O)O[C@H](c3ccccc3)[C@H](c3ccccc3)N1[C@@H]2c1ccc(OCCO)cc1`, the z-score in experiment [1] is 0.518; in [2], 0.0809; in experiment [3], 0.325; in [4] it was -0.971; in experiment [5], -0.859; in experiment [6], -1.78. In addition, the z-score in [7] is 0.959 (inactive); in [8] it was -0.505; in [9] it was -0.0622; in experiment [10], -0.0958 (inactive).
With `C=C(COC)/C(=C/C[C@@H](OC(=O)c1ccncc1)c1ccccc1OCCO)c1cc(C(=O)OC)ccc1OC`, the z-score was 2.37 in experiment [1]; -0.193 in [2]; -0.11 in experiment [3]; -3.29 in experiment [4]; -1.63 in experiment [5]; 1.35 in experiment [6]. Further, the z-score in experiment [7] was -1.04 (inactive); in [8], -0.735; in [9] it was -1.9; in experiment [10] it was 0.314 (inactive).
As for `CC(C)CNC(=O)[C@@]1(c2ccc([N+](=O)[O-])cc2)CC(=O)N(C2CCCCC2)[C@@H]1c1ccc(CO)cc1`, the z-score was -0.0452 in [1]; 0.389 in experiment [2]; -0.004 in experiment [3]; -0.41 in [4]; 0.542 in experiment [5]; 0.634 in experiment [6]. Besides, the z-score in [7] is -0.6 (inactive); in [8], -0.426; in experiment [9], 0.771; in experiment [10] it was 0.436 (inactive).
As for `O=C1C2C=CC(C(O)c3cc(C(F)(F)F)cc(C(F)(F)F)c3)N(Nc3ccccc3F)C2C(=O)N1c1ccccc1` (stereo not given), the z-score was -1.28 in [1]; -0.599 in [2]; -3.36 in experiment [3]; -3.6 in [4]; -4.08 in experiment [5]; -3.93 in [6]. The z-score in [7] was 0.0394 (inactive); in experiment [8], -1.11; in experiment [9], -0.964; in experiment [10], -0.648 (inactive).
With `C=CCC(OC(C)=O)[C@@H]1[C@@H](N(Cc2ccc(-c3ccccc3)cc2)C(=O)c2ccc(C)cc2)c2cc(OCCCO)ccc2N1C(=O)Cc1ccc2ccccc2c1` (stereo not given in full), the z-score in experiment [1] was 1.35; in [2], 0.844; in experiment [3] it was 0.769; in experiment [4] it was 0.697; in experiment [5] it was 0.922; in experiment [6], 3.38. The z-score is 0.144 (inactive) in experiment [7], -0.0998 in [8], 1.14 in [9] and 0.887 (inactive) in experiment [10].
For `COCCOC(=O)N1C(=O)[C@@]2(c3cc(C#CCNC(N)=O)ccc31)[C@H](c1ccc(O)cc1)N1[C@H](c3ccccc3)[C@H](c3ccccc3)OC(=O)[C@H]1[C@@H]2C(=O)N1CCN(c2ncccn2)CC1`, the z-score in experiment [1] was -0.652; in experiment [2], -0.901; in [3], 0.527; in [4], -0.0396; in experiment [5], -1.05; in experiment [6], -2.34. Besides, the z-score is 0.703 (inactive) in [7], -0.322 in experiment [8], -1.14 in [9] and -0.163 (inactive) in [10].
